Assay: blockers of RIG-like receptor reporter activation – cell-based, Sendai virus stimulus, luciferase, 10K MLSCN set, TLR/RLR signaling modifier project, primary screen (AID 602276);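 note: firefly luciferase from ISG56 promoter only with Renilla not read in this screen; 0% = Sendai virus plus DMSO and 100% = medium plus DMSO without virus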
Conditions: HEK293 RL24 IRF3 luciferase reporter, at 10 µM, hits give high values;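 active = inhibition at or above 50% at 10 µM; inactive = inhibition below 50%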

inhibition, inactive:
COc1cc(NS(=O)(=O)c2ccc(N)cc2)nc(OC)n1 24.9%
C=CCSc1nnc2n(CCc3ccccc3)c(=O)c3c4c(sc3n12)COC(C)(C)C4 0.226%
COc1c2occc2c(OC)c2c(=O)cc(C)oc12 14.8%
CCCn1c(=O)c2[nH]c(C3CCCC3)nc2n(CCC)c1=O 14.1%
CCOC(=O)Cc1nnc(Nc2cccc(O)c2)c2ccccc12 0.504%
COc1ccc(C(=O)Cn2c(N3CCCCC3)nc3c2c(=O)n(C)c(=O)n3C)cc1OC 14.5%
CCn1cc(C(=O)O)c(=O)c2cc(F)c(N3CCNCC3)nc21 3%
Cc1ccc(S(=O)(=O)NC(=O)NN2CCCCCC2)cc1 9.08%
Cn1c(/C(C#N)=C/Nc2ccccn2)nc2ccccc21 -13.3%
COc1ccc(CNc2oc(COc3ccccc3Cl)nc2C#N)cc1 7.08%
CC(NC(=O)NCCCC(=O)O)(C(F)(F)F)C(F)(F)F 18.9%
CC(NC(=O)Nc1nccs1)(C(F)(F)F)C(F)(F)F 1.15%
CCC1CCCCN1c1nc(-c2ccncc2)nc2ccccc12 (centres undefined) 24.2%
C=C(C)C1Cc2c(C)nn(-c3nc(C)cc(C)n3)c2C1 (centres undefined) 11.3%
CCCCOc1ccc(CC(=O)NO)cc1 13.6%
COC(=O)c1cc(Br)c(=O)n(-c2nccs2)c1 -0.165%
Cc1ccc(NC(=O)CSC2=C(C#N)C(c3ccc4c(c3)OCO4)CC(=O)N2)cc1C (centres undefined) -18.5%
CCN(CC)C(=O)c1sc2nc(-c3cccs3)cc(-c3cccs3)c2c1N 20.8%
Cc1ccc(-c2nnc(-c3cccc(Br)c3)o2)cc1 -18%
CCCCOc1ccc(C(=O)Nc2ccc(N3CCN(C(C)=O)CC3)cc2)cc1 6.98%
CCN(CC)CCNC(=O)c1ccc(NC(C)=O)cc1 12.9%
COC(=O)c1ccccc1NC(=O)CSc1nnc(-c2ccncc2)o1 5.8%
CN(C)C(CN1C(=O)C2CC=CCC2C1=O)c1cn(C)c2ccccc12 (centres undefined) 24.3%
CCOc1cc(C2Nc3ccccc3C(=O)N2c2ccccc2OC)ccc1O (centres undefined) -2.55%
Cc1cn2c(-c3ccncc3)nnc2s1 4.57%
COc1ccc(/C(O)=C2/C(=O)C(=O)N(CCN(C)C)C2c2ccccn2)cc1OC (centres undefined) -0.634%
Cc1oc2nc(SCCCC(=O)NCCCO)nc(N)c2c1C 12.9%
C[C@@H]1CCC[C@H](C)N1NC(=O)c1ccc(Cl)c(S(N)(=O)=O)c1 3.39%
O=C(CCCN1C(=O)c2ccccc2C1=O)N1CCC(c2ccccc2)C1 (centres undefined) 10.8%
O=C1C2CC=C(Cl)CC2C(=O)N1CNc1ccccn1 (centres undefined) 11.3%
COCCNC(=O)c1c(N)n(/N=C/c2cccs2)c2nc3ccccc3nc12 5.03%
COC(=O)CC1SC(=O)NC1=O (centres undefined) 1.46%
N#Cc1nc(COc2ccc(Br)cc2)oc1N1CCCC1 12.8%
CCOC(=O)C1CCN(C(C)=C2C(=O)c3ccccc3C2=O)CC1 6.04%
CCSc1nnc(NC(=O)C(CC)(C(F)(F)F)C(F)(F)F)s1 -0.9%
N#CC1=C(N)OC2=C(C(=O)CCC2)C1CCc1ccccc1 (centres undefined) 7.7%
Cc1cc(OCC(=O)Nc2ccc3oc(-c4ccncc4)nc3c2)ccc1Cl -19.3%
CCSc1nc(O)c(C2OC(=O)c3c2ccc(OC)c3OC)c(=O)n1-c1ccccc1 (centres undefined) 13.8%
Cc1c(C)c2cc(Cl)c(O)c(CN3CCCCC3)c2oc1=O 4.19%

— PubChem BioAssay
